Reference: PubChem BioAssay (NCI)
About 83,000 compounds went through this panel and 20% of them were active in at least one assay; those are over-represented in the sample as a whole.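 How to read the values: 0–100, growth inhibition (40 = 60% inhibited); 0, no net growth; -100 to 0, cell death (-40 = 40% of starting cells died; -100 = all dead).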 The source made the active and inactive calls. How the source made its calls: active means growth percent below 10; inactive means the rest.

Tests used:
Test in all cases: NCI-60 one-dose screen, 48 h (100 = growth as untreated, 0 = no growth, -100 = all killed)
Conditions in all cases: 10 µM
NCI-H23 lung = test system: NCI-H23 lung
NCI-H226 lung = test system: NCI-H226 lung
NCI-H322M lung = test system: NCI-H322M lung
HOP-62 NSCLC = test system: HOP-62 NSCLC
NCI-H460 lung = test system: NCI-H460 lung
NCI-H522 lung = test system: NCI-H522 lung
A549/ATCC NSCLC = test system: A549/ATCC NSCLC
786-0 renal = test system: 786-0 renal
COLO 205 colon = test system: COLO 205 colon
DU-145 prostate = test system: DU-145 prostate
K-562 leukemia = test system: K-562 leukemia
MALME-3M melanoma = test system: MALME-3M melanoma
MDA-MB-231 breast = test system: MDA-MB-231 breast
RXF 393 renal = test system: RXF 393 renal
SF-268 CNS = test system: SF-268 CNS
SF-295 CNS = test system: SF-295 CNS
SF-539 CNS = test system: SF-539 CNS
UACC-257 melanoma = test system: UACC-257 melanoma
M14 melanoma = test system: M14 melanoma
HCT-15 colon = test system: HCT-15 colon

Measured: growth

CSc1nn(-c2ccccc2)c2ncnc(Oc3ccc(C)cc3)c12
inactive: NCI-H23 lung 91.8% | NCI-H226 lung 81.4% | NCI-H322M lung 82% | HOP-62 NSCLC 67.5% | NCI-H460 lung 91% | NCI-H522 lung 75.5% | A549/ATCC NSCLC 80% | 786-0 renal 65.4% | COLO 205 colon 113% | DU-145 prostate 105% | K-562 leukemia 88.9% | MALME-3M melanoma 91.6% | MDA-MB-231 breast 66.9% | RXF 393 renal 68.9% | SF-268 CNS 90.7% | SF-295 CNS 93.1% | SF-539 CNS 94.5% | UACC-257 melanoma 93% | M14 melanoma 90.5% | HCT-15 colon 93.5%

CN(C)Cc1cn(-c2ncc(-c3ccc(C(F)(F)F)cc3)c(NC3CCCCCC3)n2)nn1
inactive: NCI-H23 lung 95.6% | NCI-H226 lung 88.8% | NCI-H322M lung 88.3% | HOP-62 NSCLC 94.2% | NCI-H460 lung 93.4% | NCI-H522 lung 73.5% | A549/ATCC NSCLC 95.2% | 786-0 renal 90.4% | COLO 205 colon 70.9% | DU-145 prostate 89.3% | K-562 leukemia 38.2% | MALME-3M melanoma 73.5% | MDA-MB-231 breast 89.5% | RXF 393 renal 93.6% | SF-268 CNS 88.5% | SF-295 CNS 94.3% | SF-539 CNS 99.3% | UACC-257 melanoma 82.8% | M14 melanoma 84.5% | HCT-15 colon 94.1%

O=C(Nc1cccc(-n2cc(-c3ccncc3)c(-c3ccc(O)c(Cl)c3)n2)c1)c1ccc(N2CCOCC2)c(C(F)(F)F)c1
active: 786-0 renal 8.9% | K-562 leukemia 3.17% | MDA-MB-231 breast -30.5% | RXF 393 renal -8.59% | SF-295 CNS -39.7% | SF-539 CNS -28%
inactive: NCI-H23 lung 42.2% | NCI-H226 lung 85.8% | NCI-H322M lung 44.5% | HOP-62 NSCLC 41.5% | NCI-H460 lung 11.6% | NCI-H522 lung 35.6% | A549/ATCC NSCLC 22.9% | COLO 205 colon 51.2% | DU-145 prostate 62.7% | MALME-3M melanoma 21.3% | SF-268 CNS 63.2% | UACC-257 melanoma 60.1% | M14 melanoma 36.8% | HCT-15 colon 16.6%

CC(=O)N(C)c1ccc(Nc2ccc(Nc3ccc(N(C)C(C)=O)cc3)c3c2C(=O)c2ccccc2C3=O)cc1
inactive: NCI-H23 lung 87.3% | NCI-H226 lung 84.2% | NCI-H322M lung 75.4% | HOP-62 NSCLC 75.2% | NCI-H460 lung 64.9% | NCI-H522 lung 53.8% | A549/ATCC NSCLC 63.5% | 786-0 renal 78.7% | COLO 205 colon 70.6% | DU-145 prostate 91.2% | K-562 leukemia 55.8% | MALME-3M melanoma 113% | MDA-MB-231 breast 49.3% | RXF 393 renal 81.7% | SF-268 CNS 76.5% | SF-295 CNS 81.2% | SF-539 CNS 76.3% | UACC-257 melanoma 74.5% | M14 melanoma 86.1% | HCT-15 colon 79.8%

COc1ccc(C2=Nc3c(C)nn(-c4ccccc4)c3NC(c3ccc(Oc4ccnc5cc(Cl)ccc45)c(OC)c3)C2)cc1 (stereo not given)
inactive: NCI-H23 lung 77.8% | NCI-H226 lung 74.3% | NCI-H322M lung 95.1% | HOP-62 NSCLC 113% | NCI-H460 lung 81.6% | NCI-H522 lung 62.1% | A549/ATCC NSCLC 84% | 786-0 renal 89.8% | COLO 205 colon 83.6% | DU-145 prostate 100% | K-562 leukemia 62.2% | MALME-3M melanoma 95.6% | MDA-MB-231 breast 58% | RXF 393 renal 80.4% | SF-268 CNS 78.8% | SF-295 CNS 93.1% | SF-539 CNS 92.2% | UACC-257 melanoma 98.3% | M14 melanoma 95.1% | HCT-15 colon 62.9%

O=C(Nc1ccc(CN2CCc3nc4cc(O)c(O)cc4cc32)cc1)c1ccc(Cl)c(Cl)c1
inactive: NCI-H23 lung 105% | NCI-H226 lung 78.7% | NCI-H322M lung 94% | HOP-62 NSCLC 107% | NCI-H460 lung 102% | NCI-H522 lung 101% | A549/ATCC NSCLC 111% | 786-0 renal 104% | COLO 205 colon 99.4% | DU-145 prostate 104% | K-562 leukemia 115% | MALME-3M melanoma 93% | MDA-MB-231 breast 103% | RXF 393 renal 89.4% | SF-268 CNS 96.6% | SF-295 CNS 101% | SF-539 CNS 94.2% | UACC-257 melanoma 103% | M14 melanoma 98.4% | HCT-15 colon 101%

O=C(Nc1cccc(-n2cc(-c3ccncc3)c(-c3cc(O)cc(Cl)c3)n2)c1)c1ccc(N2CCOCC2)c(C(F)(F)F)c1
inactive: NCI-H23 lung 15.4% | NCI-H226 lung 94.7% | NCI-H322M lung 43.5% | NCI-H522 lung 18.8% | 786-0 renal 36.6% | COLO 205 colon 80.5% | DU-145 prostate 38% | SF-268 CNS 52.7%
active: HOP-62 NSCLC -2.19% | NCI-H460 lung -26% | A549/ATCC NSCLC 9.62% | K-562 leukemia -15.5% | MALME-3M melanoma -26.9% | MDA-MB-231 breast -48% | RXF 393 renal -45.6% | SF-295 CNS -35.4% | SF-539 CNS 2.4% | UACC-257 melanoma 9.38% | M14 melanoma -20.7% | HCT-15 colon 6.25%

CCOC(=O)C1(CC(C)C)CCOC1=O (stereo not given)
inactive: NCI-H23 lung 102% | NCI-H226 lung 106% | NCI-H322M lung 104% | HOP-62 NSCLC 109% | NCI-H460 lung 103% | NCI-H522 lung 100% | A549/ATCC NSCLC 94.8% | 786-0 renal 107% | COLO 205 colon 115% | DU-145 prostate 105% | K-562 leukemia 97.8% | MALME-3M melanoma 101% | MDA-MB-231 breast 109% | RXF 393 renal 118% | SF-268 CNS 98.7% | SF-295 CNS 99.5% | SF-539 CNS 97.7% | UACC-257 melanoma 97.7% | M14 melanoma 106% | HCT-15 colon 96.7%
